Drawing on PubChem BioAssay (EPA / NIEHS), this text covers outcome and AC50 for 35 compounds.

Structures are written as SMILES. The source made the active and inactive calls. The calls were made as follows: active = hit-call score of the fitted dose curve at least 0.9, where 1 is the maximum; inactive = score below 0.9.

The nature of the assay: ATG_ERE_CIS: Attagene CIS-FACTORIAL HepG2 Assay for Estrogen Response Element (ERE) (AID 2282940). Conditions: HepG2 ERE cis-reporter, Attagene RNA transcript; actives raise or lower the signal. How it is done:
ATG_CIS is a cell-based, multiplexed-readout assay that uses HepG2, a human liver cell line, with measurements taken at 24 hours after chemical dosing in a 24-well plate.ATG_ERE_CIS is one of 52 assay component(s) measured or calculated from the ATG_CIS assay. It is designed to make measurements of mRNA induction, a form of inducible reporter, as detected with fluorescence intensity signals by Reverse transcription polymerase chain reaction (RT-PCR) and Capillary electrophoresis technology.Data from the assay component ATG_ERE_CIS was analyzed into 1 assay endpoint. This assay endpoint, ATG_ERE_CIS, was analyzed with bidirectional fitting relative to DMSO as the negative control and baseline of activity. Using a type of inducible reporter, measures of mRNA for gain or loss-of-signal activity can be used to understand the reporter gene at the transcription factor-level as they relate to the gene ESR1. Furthermore, this assay endpoint can be referred to as a primary readout, because this assay has produced multiple assay endpoints where this one serves a reporter gene function. To generalize the intended target to other relatable targets, this assay endpoint is annotated to the nuclear receptor intended target family, where the subfamily is steroidal.
Human liver HepG2 cells are transiently transfected with multiple reporter transcription units (MRTUs) in 6-well plates using FuGene 6 reagent (Roche; 3 ml FuGene/1 mg DNA). The MRTU constructs are regulated by a cis-regulating element (promoter). […] A major difference between the CIS and TRANS system is that in CIS activities of endogenous TFs are measured, whereas the TRANS assay evaluates changes in activities of exogenous, chimeric NR-Gal4 proteins. […] At the end of 24 hour incubation, total RNA was isolated using TriZol reagent (Invitrogen). The isolated RNA is then reverse-transcribed using oligo(dT) primer and Mo-MLV reverse transcriptase (Invitrogen) with DNAse I (Ambion) treatment for 30 min. The one-tenth of the produced cDNA was amplified by PCR using Taq DNA polymerase (Invitrogen) and two reporter sequence-specific primers. The PCR products were fluorescently labeled by primer extension with 6-arboxyfluorescein (6-FAM) 5'-labeled reporter sequence-specific primer (2 min at 95 C, 20 s at 68 C and 10 min at 72 C) and these products were digested with 5U of HpaI (New England Biolabs) for 2h at 37 C. The fragments were purified using Qiaquick PCR columns (Qiagen), analyzed on an ABI 3130xL genetic analyzer (Applied Biosystems) with peak positions identified by using a set of X-rhodamine (ROX)-labeled MapMarker1000 molecular weight standards (BioVentures). The raw capillary electrophoresis data was processed using Attagraph software (Attagene).
With `CSc1ccc(Oc2ccc(S(N)(=O)=O)cc2CN(C)C)cc1C`, the result was inactive.
Usually AC50 stands for the midpoint of the concentration-response curve, whichever way the signal moves. On to `Oc1ccc(O)cc1`, for which the AC50 was 35.6 µM (active).
As to `CCCCCCCCCCCCCCOS(=O)(=O)O`, the call was inactive.
For the compound `Cc1ccc(C(C)(C)C)c(O)c1`, the AC50 is 25.1 µM (active).
On to `CCc1nc(N)nc(N)c1-c1ccc(Cl)cc1`, for which the outcome was inactive.
Still for that read-out and setting: then `CC(C)c1cccc(C(C)C)c1`, with “inactive”; and `CCCCCCC(CCCCCCCCCCC(=O)OCC(COC(C)=O)OC(C)=O)OC(C)=O` (stereo not given), with “inactive”.
As for `COC(=O)CCC(=O)OC`, the compound was classed as inactive.
For `CCCCCCCC(=O)OC`, the compound was classed as inactive.
Regarding `O=Cc1ccccc1C=O`, the compound was called inactive.
Regarding `O=C(O)c1[nH]n(-c2ccc(S(=O)(=O)O)cc2)c(=O)c1N=Nc1ccc(S(=O)(=O)O)cc1`, the result was inactive.
The same measure, in the same setting: then `O=[Si]=O`, with “inactive”; and `NC1CCCCC1`, with “inactive”; and `CCC(C)N(C)C(=O)c1cc2ccccc2c(-c2ccccc2Cl)n1` (stereo not given), with “inactive”.
Take `CS(=O)(=O)c1ccc([C@@H](C[C@H]2CCC(=O)C2)C(=O)Nc2cnccn2)cc1Cl`: the AC50 was 45.5 µM (active).
Same read-out and setting: then `CC1(C)C(=O)NC(=O)N1CO`, with 158 µM (active).
Regarding `CC1=C(C)S(=O)(=O)CCS1(=O)=O`, the call was inactive.
On the same count and under the same terms, then `CCCCc1nc2cccnc2n1Cc1ccc(-c2ccccc2-c2nnn[nH]2)cc1`, with “inactive”; and `NC(=Nc1ccccc1)Nc1ccccc1`, with “inactive”.
As to `Cc1ccc(-c2cc(C(F)(F)F)nn2-c2ccc(S(N)(=O)=O)cc2)cc1`, the compound was called inactive.
On the same count and under the same terms, then `CN(C)CCCN(C)CCCN(C)C`, with “inactive”.
Still for that read-out and setting: then `OCC(CO)n1cnc(-c2ccc(F)cc2)c1-c1ccnc(Oc2ccccc2)n1`, with “inactive”; and `CCCCCCCCCC[N+](C)(C)[O-]`, with “inactive”; and `CCCCCCCCCCCCCCCCO`, with “inactive”.
The same measure, in the same setting: then `c1ccc2occc2c1`, with “inactive”.
For the compound `COc1ccc(OC(F)(F)F)cc1CN[C@H]1CCCN[C@H]1c1ccccc1`, the outcome was inactive.
With `Cc1c(C)c2c(c(C)c1O)CCC(C)(COc1ccc(CC3SC(=O)NC3=O)cc1)O2` (stereo not given), the AC50 is 0.221 µM (active).
On to `O=C(N[C@@H](c1ccccc1)[C@@H]1CCCCN1)c1cccc(C(F)(F)F)c1Cl`, for which the result was inactive.
In the case of `CC(C)OC(=O)C(C)(C)Oc1ccc(C(=O)c2ccc(Cl)cc2)cc1`, the AC50 was 27.7 µM (active).
Same read-out and setting: then `COc1ccc(C(=O)Nc2nc3ccccc3c(NCc3ccccc3)c2C#N)cc1`, with 1.46 µM (active).
For `CN(C)C(=O)NC1(c2ccccc2)CCN(CCC[C@]2(c3ccc(Cl)c(Cl)c3)CCCN(C(=O)c3ccccc3)C2)CC1`, the compound was classed as inactive.
The same measure, in the same setting: then `O=C1CCCCC1`, with “inactive”.
Turning to `Nc1nc(=S)c2[nH]cnc2[nH]1`, the AC50 was 98.1 µM (active).
For the compound `O=C(NS(=O)(=O)/C=C/c1cccs1)c1ccc(F)cc1Br`, the outcome was inactive.
The same measure, in the same setting: then `O=C(O)CN(CC(=O)O)CC(=O)O`, with “inactive”.
